Reference: PubChem BioAssay AID1159554 (Broad Institute, 2015)
Out of some 94,000 compounds screened, about 2,100 (2.2%) were called active. This excerpt belongs to a sample that is enriched for actives. A number with no mark means an inactive call. Rule as the data show it: active = activity change below about -80%; inconclusive = no clear call, values can overlap the other calls; inactive = above that.

test: Dd2 malaria parasite growth inhibition – SYBR Green fluorescence, single dose replicates, primary screen (AID 1159554); details: P. falciparum Dd2 growth, 72 h, at 10 µM, active compounds read low

Row | Compound | activity change
1 | CCC(=O)N(C)C[C@H]1Oc2cc(/C=C/c3ccccc3)ccc2S(=O)(=O)N([C@H](C)CO)C[C@@H]1C | -32.1%
2 | CCCNC(=O)NC[C@H]1[C@H](c2ccc(C3=CCCCC3)cc2)[C@H](CO)N1C(C)=O | -9.89%
3 | C[C@@H]1CCCCO[C@@H](CN(C)S(=O)(=O)c2ccc(Cl)cc2)[C@H](C)CN([C@@H](C)CO)C(=O)c2cc(NC(=O)Cc3ccccc3)ccc2O1 | -69%
4 | O=C(c1cccc(F)c1)N1C[C@H]2[C@@H](c3ccccc31)[C@@H](CO)N2C(=O)Cc1ccccc1 | 0.269%
5 | C[C@@H]1CN([C@@H](C)CO)C(=O)c2cccc(NC(=O)Nc3cccc4ccccc34)c2O[C@H]1CN(C)S(=O)(=O)c1ccccc1 | -19.1%
6 | C[C@@H]1CN([C@@H](C)CO)C(=O)c2cccc(NS(=O)(=O)c3cccs3)c2O[C@@H]1CN(C)CC1CC1 | 18.4%
7 | COc1ccc2c3c(n(C)c2c1)[C@H](CO)N(C(=O)Nc1c(C)noc1C)CC31CN(CC2CC2)C1 | -7.59%
8 | C[C@@H]1CN([C@@H](C)CO)C(=O)c2cccc(NC(=O)c3ccc(-c4nccs4)cc3)c2O[C@H]1CN(C)Cc1ccc(Cl)c(Cl)c1 | -90.3% (active)
9 | N#C[C@@H]1[C@H](c2ccccc2C2=CCCCC2)[C@@H](CO)N1S(=O)(=O)c1cccc(F)c1 | -43.9%
10 | C[C@H]1CN([C@@H](C)CO)S(=O)(=O)c2ccc(-c3cccc(C#N)c3)cc2O[C@H]1CN(C)CC1CC1 | -83.2% (active)
11 | CC=Cc1ccc2n(c1=O)C[C@@H]1[C@@H](CO)[C@H](C(=O)NCC)[C@H]2N1CCC(F)(F)F (mixture of isomers) | 0.676%
12 | C[C@H](CO)N1C[C@H](C)[C@@H](CN(C)Cc2ccc(C(=O)Nc3ccccc3N)cc2)Oc2c(NC(=O)c3ccc(-c4nccs4)cc3)cccc2C1=O | -90% (active)
13 | COc1ccc2c3c([nH]c2c1)[C@@H](CO)N(C(C)=O)CC31CCN(Cc2ccccc2Cl)CC1 | -38.2%
14 | COc1ccc(NC(=O)N(C)C[C@@H]2Oc3ncc(-c4ccc(C#N)cc4)cc3C(=O)N([C@@H](C)CO)C[C@H]2C)cc1 | 34.7%
15 | C[C@H]1CN([C@@H](C)CO)S(=O)(=O)c2ccc(C#Cc3cccnc3)cc2O[C@H]1CN(C)C(=O)CN(C)C | -40.6%
16 | Cc1cc(C(=O)Nc2cccc3c2O[C@@H](CN(C)Cc2ccc(C(=O)O)cc2)[C@H](C)CN([C@@H](C)CO)C3=O)n(C)n1 | 6.12%
17 | C[C@H](CO)N1C[C@H](C)[C@H](CN(C)S(C)(=O)=O)Oc2c(NC(=O)c3ccc(-c4nccs4)cc3)cccc2C1=O | -3.36%
18 | C[C@@H]1CCCCO[C@@H](CN(C)S(C)(=O)=O)[C@H](C)CN([C@@H](C)CO)C(=O)c2cc(NC(=O)Nc3ccc4c(c3)OCO4)ccc2O1 | 33.8%
19 | COc1cccc(C#Cc2ccc([C@H]3[C@@H](CO)N(C(=O)c4ccccn4)[C@H]3C#N)cc2)c1 | -92% (active)
20 | C[C@@H]1CN([C@H](C)CO)S(=O)(=O)c2ccc(C#Cc3ccccc3F)cc2O[C@@H]1CN(C)C(=O)c1ccc2c(c1)OCO2 | -67%
21 | COc1ccc2c3c([nH]c2c1)[C@H](CO)N(S(=O)(=O)c1cn(C)cn1)CC31CCN(CC2CC2)CC1 | 1.53%
22 | Cc1ccccc1S(=O)(=O)N1[C@@H](C#N)[C@H](c2ccccc2)[C@@H]1CO | 20.4%
23 | O=C(Nc1ccccc1F)N1C[C@H]2[C@@H](c3ccccc31)[C@@H](CO)N2C(=O)Cc1cccnc1 | 13.8%
24 | CC(C)(C)[S@@](=O)N1Cc2cc(C(=O)NCc3ccc4c(c3)OCO4)nc(-c3cccc(-c4ccccc4)c3)c2[C@H]1CCO | -48.4%

Row | Compound | activity change
25 | C[C@@H]1CN([C@@H](C)CO)C(=O)c2c(c3ccccc3n2C)-c2ccccc2CO[C@@H]1CN(C)S(=O)(=O)c1cccs1 | -57.7%
26 | Cc1ccc(S(=O)(=O)N(C)C[C@@H]2Oc3cc(C4=CCCC4)ccc3S(=O)(=O)N([C@@H](C)CO)C[C@@H]2C)cc1 | -71.1%
27 | O=C(NCCN1CCCC1)[C@@H]1N[C@@H]2c3ccc(-c4ccccc4)c(=O)n3C[C@@H]2[C@H]1CO | -12.1%
28 | CCCC#Cc1ccc([C@H]2[C@H]3CN(C(=O)Nc4cccc(F)c4)CC(=O)N3[C@H]2CO)cc1 | -4.18%
29 | CCCNC(=O)N1CC2(C1)CN(Cc1cccc(F)c1)[C@@H](CO)c1[nH]c3cc(OC)ccc3c12 | -63.2%
30 | O=C(C[C@H]1CC[C@@H](NC(=O)CC2CC2)[C@@H](CO)O1)NCc1ccccc1 | 10.8%
31 | CO[C@@H]1CN(C)C(=O)c2cc(NC(=O)Nc3cc(F)ccc3F)ccc2OC[C@@H](C)N(C)C[C@H]1C | -36.8%
32 | CCCNC(=O)N1[C@H](CO)[C@H]2c3ccccc3N(C(=O)Nc3cccc(Cl)c3)C[C@H]21 | 6.16%
33 | COc1ccccc1CNC(=O)C[C@H]1CC[C@@H]2[C@H](COC[C@H](O)CN2Cc2ccccc2)O1 | 6.62%
34 | CC(C)C(=O)Nc1ccc2c(c1)C(=O)N(C)[C@H]1CC[C@H](CC(=O)NCc3ccc(F)cc3)O[C@H]1CO2 | -8.71%
35 | CCC(=O)N1CC2(CN(Cc3ccc(Cl)cc3)C2)c2c([nH]c3cc(OC)ccc23)[C@@H]1CO | -23%
36 | C[C@@H]1CN([C@@H](C)CO)C(=O)c2cccc(NC(=O)Nc3ccccc3)c2O[C@H]1CN(C)Cc1ccccc1 | -14.5%
37 | CCCC(=O)Nc1ccc2c(c1)C(=O)N(C)C[C@H](OC)[C@H](C)CN(CCc1ccccc1)[C@H](C)CO2 | -14.1%
38 | Cc1ccc(S(=O)(=O)Nc2ccc3c(c2)C(=O)N([C@H](C)CO)C[C@H](C)[C@@H](CN(C)Cc2ccccc2)OCCCC[C@H](C)O3)cc1 | 30%
39 | CO[C@@H]1CN(C)C(=O)c2cc(NC(=O)NC3CCCC3)ccc2OC[C@H](C)NC[C@H]1C | 14.4%
40 | C[C@@H]1CN([C@@H](C)CO)S(=O)(=O)c2ccc(C#CC(C)(C)O)cc2O[C@H]1CN(C)C(=O)CN(C)C | 31.6%
41 | COc1cccc(CNC(=O)C[C@@H]2CC[C@@H]3[C@H](COc4ccc(NC(C)=O)cc4C(=O)N3C)O2)c1 | -0.731%
42 | COc1ccc2c3c([nH]c2c1)[C@H](CO)N(C(=O)Nc1ccc(F)cc1)CC31CCN(CC2CCOCC2)CC1 | -81.3% (active)
43 | O=C(NC1CCC1)[C@@H]1[C@@H](CO)[C@@H]2Cn3c(ccc(/C=C/c4ccccc4)c3=O)[C@@H]2N1Cc1ccncc1 | -2.62%
44 | Cc1noc(C)c1NC(=O)N(C)C[C@H]1Oc2ccc(NC(=O)Cn3cnnn3)cc2CC(=O)N([C@H](C)CO)C[C@@H]1C | 26.5%
45 | COc1ccc2c3c([nH]c2c1)[C@@H](CO)N(C(=O)c1ccccc1)CC31CCN(Cc2cccnc2)CC1 | -47.6%
46 | C[C@H]1CN([C@@H](C)CO)C(=O)Cc2cc(NS(=O)(=O)c3ccccc3)ccc2O[C@@H]1CN(C)Cc1ccc(C(=O)Nc2ccccc2N)cc1 | -81.4% (active)
47 | Cc1ccc(S(=O)(=O)N(C)C[C@@H]2OCc3ccccc3-c3c(n(C)c4ccccc34)C(=O)N([C@@H](C)CO)C[C@@H]2C)cc1 | -89.8% (active)
48 | C/C=C/c1ccc2c(c1)[C@H]1[C@H](CCN1S(=O)(=O)c1cn(C)cn1)[C@H](CO)N2 | -1.2%

Row | Compound | activity change
49 | C/C=C/c1ccc([C@@H]2[C@H](CO)N(CC3CCCC3)C23CN(C(=O)CC2CC2)C3)cc1 | -85% (active)
50 | COc1ccc(S(=O)(=O)N(C)C[C@@H]2OCc3ccccc3-c3ccccc3C(=O)N([C@@H](C)CO)C[C@@H]2C)cc1 | -71.4%
51 | C[C@@H]1CN([C@@H](C)CO)S(=O)(=O)c2ccc(C#Cc3ccccc3F)cc2O[C@H]1CN(C)C(=O)c1ccc2c(c1)OCO2 | -85.3% (active)
52 | COc1ccc(-c2cnc3c(c2)C(=O)N([C@@H](C)CO)C[C@H](C)[C@H](CN(C)C(=O)Cc2cccnc2)O3)cc1 | -2.15%
53 | CC(=O)N(C)C[C@H]1Oc2cc(C#Cc3ccccc3F)ccc2S(=O)(=O)N([C@@H](C)CO)C[C@H]1C | -22.1%
54 | COc1ccc2c3c([nH]c2c1)[C@@H](CO)N(Cc1ccc2c(c1)OCO2)CC31CN(C(=O)Nc2c(C)noc2C)C1 | -13.6%
55 | CCC(=O)N1C[C@H](C)[C@H](OC)CN(C)C(=O)c2cc(NC(=O)Nc3cccc(F)c3)ccc2OC[C@@H]1C | -86.1% (active)
56 | C[C@H]1CN([C@@H](C)CO)C(=O)Cc2cc(NC(=O)Nc3ccc4c(c3)OCO4)ccc2O[C@H]1CN(C)Cc1ccc(C(=O)Nc2ccccc2N)cc1 | -81.3% (active)
57 | Cc1noc(C)c1NC(=O)Nc1ccc2c(c1)C(=O)N([C@H](C)CO)C[C@H](C)[C@H](CN(C)Cc1ccc(Oc3ccccc3)cc1)O2 | -39.9%
58 | O=C(Nc1cc(F)ccc1F)N1CC(=O)N2[C@H](CO)[C@@H](c3ccc(-c4cccnc4)cc3)[C@@H]2C1 | -15.2%
59 | COc1ccc(S(=O)(=O)N2CCCCN3[C@H](CO)[C@@H](c4ccc(C#CC(C)C)cc4)[C@H]3C2)cc1 | -38.8%
60 | COC(=O)C[C@H]1CC[C@H](NC(=O)Nc2ccc(C(F)(F)F)cc2)[C@H](CO)O1 | 21.3%
61 | COc1ccc(S(=O)(=O)N(C)C[C@H]2Oc3c(NC(=O)CCCCCC(=O)Nc4ccccc4N)cccc3C(=O)N([C@H](C)CO)C[C@H]2C)cc1 | -89.5% (active)
62 | O=C(N[C@@H]1C=C[C@H](CC(=O)N2CCOCC2)O[C@H]1CO)c1ccccn1 | 34%
63 | C/C=C/c1ccccc1[C@H]1[C@@H](C#N)N(c2nc(CC)cs2)[C@@H]1CO | -82.9% (active)
64 | C[C@@H](C(=O)N(C)C[C@H]1OCc2ccccc2-c2c(n(C)c3ccccc23)C(=O)N([C@@H](C)CO)C[C@@H]1C)c1ccccc1 | -70%
65 | O=C(c1ccccn1)N1CC(=O)N2[C@H](CO)[C@H](c3ccc(C#CCc4ccccc4)cc3)[C@H]2C1 | -46.8%
66 | O=C(NC[C@H]1CC[C@@H]2[C@@H](CN2S(=O)(=O)c2ccccc2F)O1)C1CCCCC1 | 81.8%
67 | COCCNC(=O)[C@@H]1[C@@H](CO)[C@@H]2Cn3c(ccc(-c4ccccc4F)c3=O)[C@@H]2N1C(=O)C1CC1 | 7.64%
68 | C[C@@H]1CCCCO[C@@H](CN(C)S(=O)(=O)c2cn(C)cn2)[C@H](C)CN([C@@H](C)CO)C(=O)c2cc(NC(=O)Nc3ccccc3)ccc2O1 | -13.9%
69 | COc1ccc(CN(C)C[C@H]2Oc3ccc(NS(=O)(=O)c4ccc(Cl)cc4)cc3CC(=O)N([C@@H](C)CO)C[C@H]2C)cc1 | 12.9%
70 | CC(=O)N(C)C[C@H]1Oc2cc(C#Cc3ccccc3F)ccc2S(=O)(=O)N([C@H](C)CO)C[C@@H]1C | -24.1%
71 | C[C@H]1CN([C@@H](C)CO)C(=O)c2ccccc2-c2ccccc2CO[C@@H]1CN(C)S(=O)(=O)c1ccc(C(F)(F)F)cc1 | -83.7% (active)
